# Reference: PubChem BioAssay (NCATS)
# Results filed as inconclusive are left out. Activity calls are given as the source filed them. Unless noted, calls follow the shape of the dose curve; as a rule, active = well fitted cell-killing curve with a large enough effect; inconclusive = small, poorly fitted or top-dose-only effect, or effect the other way; inactive = no such curve, though single readings can be large or run the other way.
# Assays:
# [1] = Quantitative High-Throughput drug screen in 47 multiple myeloma cell lines against the NCATS MIPE library collection: RPMI8226_ATCC cell viability assay (AID 1919871); also: nearly all actives have a fitted effect of over 30% in size; also: potency is read from the fitted curve at half-maximal effect
# Outline: (§1)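 Plated at 500 cells per well, myeloma lines received MIPE 4.0 compounds by pin tool. Following 48 h culture at 37 °C, CellTiter-Glo luminescence gave viability relative to DMSO and media-only controls.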
# [2] = Quantitative High-Throughput drug screen in 47 multiple myeloma cell lines against the NCATS MIPE library collection: KMS11_JCRBsus cell viability assay (AID 1919873); also: nearly all actives have a fitted effect of over 50% in size; also: potency is read from the fitted curve at half-maximal effect
# Outline: as §1
# [3] = Quantitative High-Throughput drug screen in 47 multiple myeloma cell lines against the NCATS MIPE library collection: KMS28BM_JCRB cell viability assay (AID 1919874); also: nearly all actives have a fitted effect of over 35% in size; also: potency is read from the fitted curve at half-maximal effect
# Outline: as §1
# [4] = qHTS for identification of novel therapeutic agents for treatment of microphthalmiaassociated transcription factor (MiT) renal cell carcinoma (RCC) (AID 1963991); conditions: CellTiter-Glo, 48 h, stronger effect = lower value
# Outline: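 Viability of three TFE3-fusion renal carcinoma lines measured by CellTiter-Glo after 48 h treatment with each of 1912 compounds at 11 concentrations. Responses scaled between DMSO (100%) and empty wells (0%) before curve fitting.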
# [5] = qHTS drug screen for cell cycle checkpoint inhibitors in PARPi-resistant BRCA-mutant ovarian cancer cell lines. (AID 1963452; calls by dose curve; also: potency is read from the fitted curve at half-maximal effect); conditions: PEO1/OlaR viability, CellTiter-Glo luminescence, 96 h; for Z-AUC: stronger effect = lower value
# Outline: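 PEO1, PEO4 and PEO1/OlaR ovarian cancer cells, 600 per well, exposed 96 h at 37C to a dilution series. Viability read by CellTiter-Glo luminescence, normalized to DMSO and empty wells; activity summarized as Z-AUC.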
# [6] = Quantitative High-Throughput drug screen in 47 multiple myeloma cell lines against the NCATS MIPE library collection: OPM2_DSMZ cell viability assay (AID 1919872); also: potency is read from the fitted curve at half-maximal effect; nearly all actives have a fitted effect of over 30% in size
# Outline: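 Viability readout: CellTiter-Glo luminescence following 5 min room-temperature incubation with reagent. Prior exposure: 48 h, 37C, humidified 5% CO2, 500 cells per well.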
# [7] = TFE3-RCC UOK109 viability, measured here: UOK109 Z-AUC
# [8] = TFE3-RCC viability, measured here: UOK124 Z-AUC
# [9] = TFE3-RCC viability, measured here: UOK145 Z-AUC
# [10] = measured here: PEO1 parental Z-AUC
compound,measurement,setting,value
CN(C)c1nc(Cc2ccc(NC(=O)c3ccc(C(F)(F)F)cc3)cc2)nc(N(C)C)c1CC(=O)O,Potency,[1],6.62 µM (active)
same,Potency,[2],inactive
same,Potency,[3],inactive
same,z-score,[4]; [7],0.568
same,z-score,[4]; [8],0.491
same,z-score,[4]; [9],0.741
O=C1Nc2ccc(I)cc2C1=Cc1cc(Br)c(O)c(Br)c1,Potency,[1],inactive
same,Potency,[2],18.7 µM (active)
same,Potency,[3],inactive
COc1cccc(OC)c1-c1cc(C(=O)NC2(C(=O)O)C3CC4CC(C3)CC2C4)nn1-c1ccnc2cc(Cl)ccc12 (centres undefined),Potency,[1],inactive
same,Potency,[2],inactive
same,Potency,[3],inactive
same,Z-AUC,[5],1.24 (inactive)
same,Z-AUC,[5]; [10],0.986
same,Z-AUC,[5]; measured here: PEO4 Z-AUC,1.12
Cc1cc(OCCCS(C)(=O)=O)cc(C)c1-c1cccc(COc2ccc3c(c2)OC[C@H]3CC(=O)O)c1,Potency,[1],18.7 µM (active)
same,Potency,[2],18.7 µM (active)
same,Potency,[3],20.9 µM (active)
same,Z-AUC,[5],-0.127 (inactive)
same,Z-AUC,[5]; [10],0.128
same,Z-AUC,[5]; measured here: PEO4 Z-AUC,0.794
same,z-score,[4]; [7],0.542
same,z-score,[4]; [8],0.159
same,z-score,[4]; [9],0.614
COc1ccc(-c2ccc3ncc4c(c3c2)n(-c2ccc(N3CCNCC3)c(C(F)(F)F)c2)c(=O)n4C)cn1,Potency,[1],0.332 µM (active)
same,Potency,[5],0.123 µM (active)
same,Z-AUC,[5]; [10],-2.24
same,Z-AUC,[5]; measured here: PEO4 Z-AUC,-2.26
COc1cc2nccc(Oc3ccc(NC(=O)Nc4cc(C)on4)c(Cl)c3)c2cc1OC,Potency,[1],23.5 µM (active)
same,Potency,[2],20.9 µM (active)
same,Z-AUC,[5],-0.11 (inactive)
same,Z-AUC,[5]; [10],0.0474
same,Z-AUC,[5]; measured here: PEO4 Z-AUC,0.0316
O=C1CN2Cc3c(ccc(Cl)c3Cl)N=C2N1,Potency,[1],18.7 µM (active)
same,Z-AUC,[5],-0.36 (inactive)
same,Z-AUC,[5]; [10],0.71
same,Z-AUC,[5]; measured here: PEO4 Z-AUC,0.69
CN(C(Cc1ccc(OS(=O)(=O)c2cccc3cnccc23)cc1)C(=O)N1CCN(c2ccccc2)CC1)S(=O)(=O)c1cccc2cnccc12 (centres undefined),Potency,[1],5.26 µM (active)
same,Potency,[3],14.8 µM (active)
O=C(O)C1=CO[C@@H](O[C@@H]2O[C@H](CO)[C@H](O)[C@H](O)[C@H]2O)[C@@H]2C(CO)=CC[C@H]12,Potency,[1],4.18 µM (active)
same,Potency,[2],inactive
same,Potency,[3],inactive
same,z-score,[4]; [7],0.598
same,z-score,[4]; [8],0.803
same,z-score,[4]; [9],0.387
c1ccc(-c2oc3ncnc(NC[C@@H]4CCCO4)c3c2-c2ccccc2)cc1,Potency,[1],23.5 µM (active)
same,Potency,[2],16.6 µM (active)
same,Z-AUC,[5],-1.81 (inactive)
same,Z-AUC,[5]; [10],-0.438
same,Z-AUC,[5]; measured here: PEO4 Z-AUC,-1.2
CN1CCN(c2ncc(-c3cc(Cl)cc(Cl)c3Cl)c(N)n2)CC1,Potency,[1],inactive
same,Potency,[2],inactive
same,Potency,[3],inactive
same,Z-AUC,[5],-0.667 (inactive)
same,Z-AUC,[5]; [10],-0.953
same,Z-AUC,[5]; measured here: PEO4 Z-AUC,-0.943
Nc1nc(Cl)nc2c1ncn2[C@@H]1O[C@H](CO)[C@@H](O)[C@H]1F,Potency,[1],2.35 µM (active)
same,Potency,[3],0.0235 µM (active)
C[C@H](CCC(=O)O)[C@H]1CC[C@H]2[C@H]3[C@@H](CC[C@]12C)[C@@]1(C)CC[C@@H](O)C[C@H]1C[C@@H]3O,Potency,[6],6.62 µM (active)
same,Potency,[2],inactive
CNC(=O)c1cc(COc2nnc(Nc3ccc(Cl)cc3)c3ccoc23)ccn1,Potency,[1],20.9 µM (active)
same,Z-AUC,[5],0.731 (inactive)
same,Z-AUC,[5]; [10],0.432
same,Z-AUC,[5]; measured here: PEO4 Z-AUC,0.337
CCc1cccc(CC)c1NC(=O)N1Cc2[nH]nc(NC(=O)c3ccc(N4CCN(C)CC4)cc3)c2C1,Potency,[1],18.7 µM (active)
same,Potency,[3],1.18 µM (active)
same,Z-AUC,[5],-0.0238 (inactive)
same,Z-AUC,[5]; [10],0.421
same,Z-AUC,[5]; measured here: PEO4 Z-AUC,-0.125
CCC(=O)NCC[C@@H]1CCc2ccc3c(c21)CCO3,Potency,[1],inactive
same,Potency,[2],inactive
same,Potency,[3],inactive
same,Z-AUC,[5],-0.993 (inactive)
same,Z-AUC,[5]; [10],1.01
same,Z-AUC,[5]; measured here: PEO4 Z-AUC,0.501
O=C(O)C1=NC(C(=O)O)CC(C=CN2c3cc(O)c(OC4OC(CO)C(O)C(O)C4O)cc3CC2C(=O)O)=C1 (centres undefined),Potency,[1],inactive
same,Potency,[2],inactive
same,z-score,[4]; [7],1.58
same,z-score,[4]; [8],0.431
same,z-score,[4]; [9],0.57
Cc1cc2c(cc1C1(c3ccc(C(=O)O)cn3)CC1)C(C)(C)CCC2(C)C,Potency,[1],0.0118 µM (active)
same,Potency,[2],inactive
same,Z-AUC,[5],-0.226 (inactive)
same,Z-AUC,[5]; [10],0.647
same,Z-AUC,[5]; measured here: PEO4 Z-AUC,0.601
same,z-score,[4]; [7],1.13
same,z-score,[4]; [8],-2.74
same,z-score,[4]; [9],0.66
CC(=O)Nc1cccc(-n2c(=O)n(C3CC3)c(=O)c3c(Nc4ccc(I)cc4F)n(C)c(=O)c(C)c32)c1,Potency,[1],1.66 µM (active)
same,Potency,[3],inactive
same,Z-AUC,[5],-0.972 (inactive)
same,Z-AUC,[5]; [10],-1.33
same,Z-AUC,[5]; measured here: PEO4 Z-AUC,-1.07
CN1c2ccccc2C(=O)N2CCc3c([nH]c4ccccc34)C21 (centres undefined),Potency,[1],inactive
same,Potency,[2],2.96 µM (active)
same,Potency,[3],3.32 µM (active)
same,Z-AUC,[5],0.807 (inactive)
same,Z-AUC,[5]; [10],-0.272
same,Z-AUC,[5]; measured here: PEO4 Z-AUC,-0.128
Cc1cnc(CNC(=O)c2c(=O)c3ccc(N4CCCN(C)CC4)nc3n3c2sc2ccccc23)cn1,Potency,[1],8.12 µM (active)
same,Potency,[3],inactive
same,Z-AUC,[5],-0.335 (inactive)
same,Z-AUC,[5]; [10],-0.603
same,Z-AUC,[5]; measured here: PEO4 Z-AUC,0.0193
CC(=O)NCCC(=O)N[C@@H](CCC(N)=O)C(=O)N[C@@H](CO)C(=O)N[C@@H](CCC(N)=O)C(=O)N[C@@H](CCC(N)=O)C(=O)N[C@H](C(=O)N[C@@H](Cc1ccccc1)C(=O)N[C@]1(C)CCCCCCC=CCCC[C@@](C)(C(=O)N[C@@H](CCC(N)=O)C(=O)N[C@@H](CC(N)=O)C(N)=O)NC(=O)[C@H](CC(C)C)NC(=O)[C@H](CC(C)C)NC(=O)[C@@H](CCCNC(=N)N)NC(=O)[C@H](Cc2c[nH]c3ccccc23)NC(=O)[C@H](CC(C)C)NC(=O)[C@H](CC(N)=O)NC1=O)[C@H](C)O,Potency,[1],9.35 µM (active)
same,Potency,[3],inactive
same,Z-AUC,[5],-0.975 (inactive)
same,Z-AUC,[5]; [10],-0.536
same,Z-AUC,[5]; measured here: PEO4 Z-AUC,-0.428
